Assay [1] in a line: NCI Yeast Anticancer Drug Screen. Data for the rad50 strain (AID 155).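 Note: 0% = growth of vehicle-only cultures of the same strain.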 The note with it: S. cerevisiae rad50 strain growth inhibition; at 50.0 µM; active compounds read high. A digest of the protocol: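 Compounds were tested on a yeast strain with an engineered DNA damage repair alteration; the reported value is growth inhibition normalised to vehicle treatment.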
Assay [2] can be described thus: NCI Yeast Anticancer Drug Screen. Data for the mec2-1 strain (AID 157). Particulars: S. cerevisiae mec2-1 strain, at 50.0 µM, active compounds read high. A digest of the protocol: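 Readout is yeast growth inhibition, normalised to vehicle-treated controls, in the mec2-1 strain exposed to compound.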
Assay [3] can be described thus: NCI Yeast Anticancer Drug Screen. Data for the sgs1 mgt1 strain (AID 161).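 Note: 0% = growth of cultures given vehicle only.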 The note with it: S. cerevisiae sgs1 mgt1 strain, at 50.0 µM, active compounds read high. A digest of the protocol:
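Growth of a repair-deficient yeast mutant was monitored after compound treatment and expressed as inhibition relative to vehicle-treated cultures.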

Assay [4] in a line: NCI Yeast Anticancer Drug Screen. Data for the cln2 rad14 strain (AID 165).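 Note: 0% = growth equal to vehicle treated cultures.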 Particulars: S. cerevisiae cln2 rad14 strain, at 50.0 µM, active compounds read high. A digest of the protocol:
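Relative to vehicle controls, growth inhibition of compound-treated cln2 rad14 yeast was recorded.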

A short description of assay [5]: NCI Yeast Anticancer Drug Screen. Data for the bub3 strain (AID 167). The note with it: S. cerevisiae bub3 mutant strain, at 50.0 µM, active compounds read high. A digest of the protocol: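 Growth of a checkpoint-deficient yeast mutant is measured after compound exposure. Values represent inhibition relative to vehicle.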
Assay [6] is described as follows: NCI Yeast Anticancer Drug Screen. Data for the mlh1 rad18 strain (AID 175). Particulars: S. cerevisiae mlh1 rad18 strain growth inhibition; at 50.0 µM; active compounds read high. A digest of the protocol:
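Test agents were incubated with a yeast strain of defined genotype (DNA damage repair defect). Inhibition of growth was derived by comparison with vehicle-exposed cultures.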

This is part of a sample that, as a whole, favours compounds with a hit. Of some 79,000 tested, about 15% had one in any assay. A number with no mark means an inactive call. Activity calls are given as the source filed them. Cut-off read from the data, not from the text of the source: active = growth inhibition above about 70%; inactive = the rest.

As to `CC(=O)NC(Cc1ccccc1)C(=O)NN` (stereo unspecified), the growth inhibition was 7.15% in assay [1]; -8.3% in assay [2]; -11.2% in assay [3]; -0.35% in assay [4]; -6.55% in assay [5]; -22.3% in assay [6].

With `CSc1cnc(N)s1`, the growth inhibition is 14.6% in assay [1]; 14.8% in assay [2]; 3% in assay [3]; -13.1% in assay [4]; -2.45% in assay [5]; 32.4% in assay [6].

As for `CCCCCCCCCCCCCCCCCCCCCCCCCCCC`, the growth inhibition was -8.5% in assay [1]; -10.1% in assay [2]; -16% in assay [3]; -21.2% in assay [4]; -4.55% in assay [5]; -22.9% in assay [6].

On to `O=c1ccn(C2OC(CF)C(O)C2O)c(=O)[nH]1` (stereo unspecified), for which the growth inhibition in assay [1] was 1.8%; in assay [2], -2.85%; in assay [3], -1.4%; in assay [4], 9.05%; in assay [5], 0.7%; in assay [6] it was -9.9%.

`CSSC(SSC)C(SSC)SSC`: the growth inhibition in assay [1] is -4.7%; in assay [2], 4.2%; in assay [3], 43.4%; in assay [4] it was 1.4%; in assay [5], 36.8%; in assay [6], 47.8%.

For the compound `O=C(O)C1CCCCN1/N=C/c1ccccc1` (stereo unspecified), the growth inhibition in assay [1] was 15.8%; in assay [2] it was 6.8%; in assay [3], -1.65%; in assay [4], -13.6%; in assay [5], -30.8%; in assay [6], 21.9%.

With `COc1cc2cc3c(c(O)c2c(O)c1/C=C/C(C)C)C(=O)CC(C)(OC(C)=O)C3` (stereo unspecified), the growth inhibition in assay [1] is 36.3%; in assay [2], 8.95%; in assay [3] it was 36.5%; in assay [4], 30.4%; in assay [5], 18.8%; in assay [6], 74.2% (active).

Turning to `CCC(O)CNCc1c2ccccc2cc2ccccc12` (stereo unspecified), the growth inhibition in assay [1] is 20.1%; in assay [2], 14.7%; in assay [3] it was 22.1%; in assay [4] it was 12.6%; in assay [5], 1.95%; in assay [6] it was 10.8%.

Take `O=C1C(=O)c2ccccc2C(O)=C1CCCc1ccc(S(=O)(=O)c2ccccc2)cc1`: the growth inhibition was 2.35% in assay [1]; 11.8% in assay [2]; 0.7% in assay [3]; 55.1% in assay [4]; 16.2% in assay [5]; 9.2% in assay [6].

Turning to `Cc1ccc(C(=O)C2=CN=C3C(=O)N(c4ccccc4)N(C)C3(C)C2=N)cc1` (stereo unspecified), the growth inhibition is -4.65% in assay [1]; 36.7% in assay [2]; 11.2% in assay [3]; 1.1% in assay [4]; 4.9% in assay [5]; 36.1% in assay [6].

For `COC(=O)C1=C(C(=O)OC)C2C=CC1C1C(Cl)=C(Cl)C21` (stereo unspecified), the growth inhibition in assay [1] is -12%; in assay [2], -0.95%; in assay [3] it was -10.7%; in assay [4], 21.2%; in assay [5], 33.6%; in assay [6] it was -34%.

As to `CCOC(=O)/C=C/CI`, the growth inhibition in assay [1] was 12.8%; in assay [2], -34.5%; in assay [3], 10.4%; in assay [4] it was 8.4%; in assay [5] it was 13.5%; in assay [6], 16.2%.

For the compound `O=[N+]([O-])c1ccc2nc(NCCCO)c3ccccc3c2c1`, the growth inhibition in assay [1] is 8.2%; in assay [2] it was 11.3%; in assay [3], 3.85%; in assay [4], -0.9%; in assay [5], 12.1%; in assay [6] it was 12.1%.

As to `Cc1cc(C)cc(Cc2ccc3ccccc3c2)c1`, the growth inhibition in assay [1] is 2.9%; in assay [2], -3.65%; in assay [3] it was -1.15%; in assay [4] it was -12.3%; in assay [5] it was 9.45%; in assay [6], 8.45%.

As to `O=C(NC(Cc1ccccc1)C(=O)N1CCOCC1)c1ccccc1` (stereo unspecified), the growth inhibition in assay [1] is 6.1%; in assay [2], 12.6%; in assay [3], -1.35%; in assay [4] it was 3.2%; in assay [5], 1.85%; in assay [6], -0.35%.

Turning to `N=C(N)SCC(O)C(O)CSC(=N)N` (stereo unspecified), the growth inhibition in assay [1] is 0.3%; in assay [2], 4.4%; in assay [3] it was -0.95%; in assay [4] it was -30.1%; in assay [5] it was -6.45%; in assay [6] it was -1.5%.

For `C[Si](C)(C)OC=C1CCCCC1`, the growth inhibition in assay [1] is 12.1%; in assay [2] it was -3.95%; in assay [3] it was -3.55%; in assay [4], -29.2%; in assay [5] it was -21.4%; in assay [6] it was 9.7%.

`O=C(/C=C/c1ccccc1)NC(=S)Nc1ccccc1F`: the growth inhibition was 12.1% in assay [1]; -3.1% in assay [2]; -23.9% in assay [3]; -12.4% in assay [4]; 29.7% in assay [5]; 20.6% in assay [6].

For `O=c1cc(CC2(O)CCCCC2)c2ccccc2[nH]1`, the growth inhibition is -3.95% in assay [1]; 0.3% in assay [2]; -2.5% in assay [3]; -58% in assay [4]; -48.8% in assay [5]; 9.8% in assay [6].

As for `O=C1c2ccccc2N2Oc3ccccc3C12c1ccccc1` (stereo unspecified), the growth inhibition in assay [1] is -3.45%; in assay [2], -13.2%; in assay [3] it was -16%; in assay [4], 0.55%; in assay [5] it was -21.2%; in assay [6] it was 18.8%.

Take `CC(C)(C)C(=O)C(=O)O`: the growth inhibition in assay [1] was 19.9%; in assay [2], -13.2%; in assay [3], -3.7%; in assay [4], 1.15%; in assay [5] it was -8.5%; in assay [6] it was 14.6%.
